Assay results from PubChem BioAssay (EPA / NIEHS).
Activity calls are given as the source filed them. Rule for the calls: active = hit-call score of the fitted dose curve at least 0.9, where 1 is the maximum; inactive = score below 0.9.

Key:
[1] = BSK_CASM3C_SRB: Viability Assessment in the BioMAP Diversity Plus: CASM3C Assay (AID 2283050); details: primary human coronary artery smooth muscle cells;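 note: total protein by SRB staining as cytotoxicity measure in parallel cultures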
[2] = read-out: Thrombomodulin, THBD (gene 7056); experiment: BSK_CASM3C_Thrombomodulin: BioMAP Diversity Plus: CASM3C Assay for Thrombomodulin Biomarker Activity (AID 2283051); details: primary human coronary artery smooth muscle cells; actives raise or lower the signal;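 note: thrombomodulin protein level measured by ELISA 24 h after dosing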
[3] = read-out: Tissue Factor, F3 (gene 2152); experiment: BSK_CASM3C_TissueFactor: BioMAP Diversity Plus: CASM3C Assay for Tissue Factor Biomarker Activity (AID 2283052); details: primary human coronary artery smooth muscle cells; actives raise or lower the signal;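 note: cell surface tissue factor protein level read by ELISA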
[4] = read-out: Interferon-gamma inducible Protein 10 (IP10), CXCL10 (gene 3627); experiment: BSK_hDFCGF_IP10: BioMAP Diversity Plus: hDFCGF Assay for Interferon-gamma inducible Protein 10 (IP10) Biomarker Activity (AID 2283053); details: primary human foreskin fibroblasts; actives raise or lower the signal
In short: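 Human foreskin fibroblast primary cells (hDFCGF system) were dosed with chemical and assayed at 24 h; IP-10 measured by ELISA. Activity fitted bidirectionally relative to DMSO negative control as baseline.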

[5] = read-out: Urokinase-type plasminogen activator receptor (uPAR), PLAUR (gene 5329); experiment: BSK_CASM3C_uPAR: BioMAP Diversity Plus: CASM3C Assay for Urokinase-type plasminogen activator receptor (uPAR) Biomarker Activity (AID 2283054); details: primary human coronary artery smooth muscle cells; actives raise or lower the signal;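 note: cell-surface uPAR protein level quantified by ELISA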
[6] = read-out: Vascular cell adhesion molecule 1 (VCAM1), VCAM1 (gene 7412); experiment: BSK_CASM3C_VCAM1: BioMAP Diversity Plus: CASM3C Assay for Vascular cell adhesion molecule 1 (VCAM1) Biomarker Activity (AID 2283055); details: primary human coronary artery smooth muscle cells; actives raise or lower the signal;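 note: VCAM-1 protein level quantified by ELISA on the cells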
[7] = read-out: Collagen III, COL3A1 (gene 1281); experiment: BSK_hDFCGF_CollagenIII: BioMAP Diversity Plus: hDFCGF Assay for Collagen III Biomarker Activity (AID 2283056); details: primary human foreskin fibroblasts; actives raise or lower the signal
In short: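 Cells: human foreskin fibroblasts, primary. Dosing followed by 24 h incubation, then ELISA for collagen III. Both increases and decreases scored relative to DMSO.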

[8] = read-out: Epidermal growth factor receptor (EGFR), EGFR (gene 1956); experiment: BSK_hDFCGF_EGFR: BioMAP Diversity Plus: hDFCGF Assay for Epidermal growth factor receptor (EGFR) Biomarker Activity (AID 2283057); details: primary human foreskin fibroblasts; actives raise or lower the signal
In short: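 Primary human foreskin fibroblasts were exposed to compound for 24 h, after which cell-surface EGFR was quantified by ELISA. Activity was fitted bidirectionally against the DMSO negative control as baseline.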

[9] = read-out: Interleukin-8 (IL8), CXCL8 (gene 3576); experiment: BSK_hDFCGF_IL8: BioMAP Diversity Plus: hDFCGF Assay for Interleukin-8 (IL8) Biomarker Activity (AID 2283058); details: primary human foreskin fibroblasts; actives raise or lower the signal
In short: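 IL-8 levels from compound-treated primary human fibroblasts were read by ELISA at 24 h, with DMSO serving as baseline for bidirectional fitting.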

[10] = BSK_hDFCGF_Proliferation: Cell Proliferation Assessment in the BioMAP Diversity Plus: hDFCGF Assay (AID 2283059); details: primary human foreskin fibroblasts;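 note: curves fitted for both rise and fall of signal versus DMSO baseline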
In short: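 Total protein read at 560 nm after 0.1% SRB staining of TCA-fixed human skin fibroblasts, […]. Activity is fitted in both directions relative to DMSO as baseline.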

| SMILES | outcome [1] | outcome [2] | outcome [3] | outcome [4] | outcome [5] | outcome [6] | outcome [7] | outcome [8] | outcome [9] | outcome [10] | AC50 [4] | AC50 [7] | AC50 [2] | AC50 [8] | AC50 [10] | AC50 [5] |
| --- | --- | --- | --- | --- | --- | --- | --- | --- | --- | --- | --- | --- | --- | --- | --- | --- |
| CCOP(=S)(OCC)Oc1cc(C)nc(C(C)C)n1 | inactive | inactive | inactive | inactive | inactive | inactive | inactive | inactive | inactive | inactive | – | – | – | – | – | – |
| C#CC(C)(C)NC(=O)c1cc(Cl)cc(Cl)c1 | inactive | inactive | inactive | – | inactive | inactive | – | inactive | inactive | inactive | 4.25 µM (active) | 2.72 µM (active) | – | – | – | – |
| COP(=O)(OC)C(O)C(Cl)(Cl)Cl (configuration not stated) | inactive | inactive | inactive | inactive | inactive | inactive | inactive | inactive | – | inactive | – | – | – | – | – | – |
| CC(=NC#N)N(C)Cc1ccc(Cl)nc1 | inactive | inactive | inactive | inactive | inactive | inactive | inactive | inactive | inactive | inactive | – | – | – | – | – | – |
| CCC(=O)Nc1ccc(Cl)c(Cl)c1 | inactive | inactive | inactive | inactive | inactive | inactive | inactive | inactive | inactive | inactive | – | – | – | – | – | – |
| CCCCOC(=O)[C@@H](C)Oc1ccc(Oc2ccc(C#N)cc2F)cc1 | inactive | inactive | inactive | inactive | inactive | inactive | inactive | inactive | inactive | inactive | – | – | – | – | – | – |
| CC1(C(=O)Nc2ccc(O)c(Cl)c2Cl)CCCCC1 | inactive | inactive | inactive | inactive | – | inactive | inactive | inactive | inactive | inactive | – | – | – | – | – | – |
| C=C(C)[C@H]1Cc2c(ccc3c2O[C@@H]2COc4cc(OC)c(OC)cc4[C@@H]2C3=O)O1 | inactive | – | inactive | inactive | inactive | inactive | inactive | – | inactive | – | – | – | 0.164 µM (active) | 0.771 µM (active) | 0.486 µM (active) | – |
| CCNc1nc(Cl)nc(NC(C)(C)C#N)n1 | inactive | – | inactive | inactive | – | inactive | inactive | inactive | inactive | – | – | – | 3.97 µM (active) | – | 12.2 µM (active) | 30.8 µM (active) |
| CNC(=O)Oc1cccc2c1OC(C)(C)O2 | inactive | inactive | inactive | inactive | inactive | inactive | inactive | – | inactive | inactive | – | – | – | 12.2 µM (active) | – | – |
| CN(C)C(=O)Nc1cccc(C(F)(F)F)c1 | inactive | inactive | inactive | inactive | inactive | inactive | inactive | inactive | inactive | inactive | – | – | – | – | – | – |
| CCc1cccc(C)c1N(C(=O)CCl)C(C)COC (configuration not stated) | inactive | inactive | inactive | – | inactive | inactive | inactive | inactive | inactive | – | 20 µM (active) | – | – | – | 16.1 µM (active) | – |
| Cc1cc(C2CC2)nc(Nc2ccccc2)n1 | inactive | – | inactive | – | inactive | inactive | inactive | inactive | inactive | – | 6.65 µM (active) | – | 27.8 µM (active) | – | 15 µM (active) | – |
| CN(C)NC(=O)CCC(=O)O | inactive | inactive | inactive | inactive | inactive | inactive | inactive | inactive | inactive | inactive | – | – | – | – | – | – |
| CCOP(=S)(OCC)SCCSCC | inactive | inactive | inactive | – | inactive | inactive | inactive | inactive | inactive | inactive | – | – | – | – | – | – |
| CC(COc1ccc(Oc2ccccc2)cc1)Oc1ccccn1 (configuration not stated) | inactive | inactive | inactive | inactive | inactive | inactive | inactive | inactive | inactive | – | – | – | – | – | 10.8 µM (active) | – |
| Cc1nn(-c2cc(NS(C)(=O)=O)c(Cl)cc2Cl)c(=O)n1C(F)F | inactive | inactive | inactive | inactive | inactive | inactive | inactive | inactive | inactive | inactive | – | – | – | – | – | – |
| CCC(CC)Nc1c([N+](=O)[O-])cc(C)c(C)c1[N+](=O)[O-] | inactive | – | inactive | – | inactive | inactive | inactive | inactive | inactive | – | 20 µM (active) | – | 16.3 µM (active) | – | 29.2 µM (active) | – |
